In the library only some 12% were active in any assay of this set; here they are far more common.
L3MBTL1 block = L3MBTL1 (human) inhibition; AlphaScreen L3MBTL1–H3K9me1 peptide binding; Potency, µM (top dose mostly 57.1 µM), for the others: top-dose activity, negative = inhibition, actives largely listed as inhibitors; 230,000 compounds, 0.66% hits; AID 485360; further: on the % scale 0 is the no-effect control and ±100 the full control effect; nearly all actives have a fitted effect of over 60% in size
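AlphaScreen assay: L3MBTL1 (50 nM final) was preincubated 30 min at room temperature with biotinylated H3(1-15)K9me1 peptide (75 nM final), then 30 min with library compounds; streptavidin donor and nickel chelate acceptor beads (10 ug/mL final) added, 30 min dark.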
BAZ2B block = blocks human BAZ2B | 360,000 compounds, 4.4% hits | Potency, µM (top dose mostly 114 µM), without a hit: top-dose activity change, negative = inhibition, usual class: inhibitors | AlphaScreen BAZ2B-H3K14Ac peptide displacement; further: on the % scale 0 is the no-effect control and ±100 the full control effect; nearly all actives have a fitted effect of over 60% in size
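Inhibition is scored as reduced AlphaScreen emission. The BAZ2B/b-H3(5-23)K14Ac complex (50 nM each) in PBS pH 7.4, 0.01% Tween-20 meets compound (up to 110 uM) for 30 min at RT before bead addition.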
Sfp PPTase inh = blocks B. subtilis Sfp PPTase activity. Q9F4F7. Biochemical Sfp PPTase activity, qHTS. Potency, µM, without a hit: largest response in the series, negative = inhibition, usual class: inhibitors. 310,000 compounds, 3.5% hits;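 further: the enzyme is Sfp with the accession as filed and its product quenches rhodamine fluorescence; 0% = enzyme reaction without inhibitor and -100% = no enzyme wells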
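Step 1, compound plus 15 nM Sfp-PPTase, 15 min, room temperature. Step 2, add rhodamine-CoA (5 uM) and BHQ-2-YbbR (12.5 uM). Step 3, read 525/598 nm fluorescence at 0 and 30 min.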
JMJD2A Tudor = blocks the human JMJD2A Tudor domain; Potency, µM (doses to about 114 µM), for the others: at the highest dose activity change, negative = inhibition, actives largely listed as inhibitors; O75164; AlphaScreen JMJD2A-Tudor / H3K4me3 peptide binding; 390,000 compounds, 4.4% hits; further: on the % scale 0 is the no-effect control and ±100 the full control effect; nearly all actives have a fitted effect of over 50% in size
HP1b binding inh = HP1-beta chromodomain-methylated histone interaction inhibition. AlphaScreen HP1-beta / biotin-H3K9me3 peptide binding. 390,000 compounds, 0.56% hits. AID 540317. P83916. Potency, µM (top dose mostly 114 µM), without a hit: at the highest dose activity change, negative = inhibition, hits mostly inhibitors; further: nearly all actives have a fitted effect of over 70% in size
Target sequence (P83916 whole entry, looked up): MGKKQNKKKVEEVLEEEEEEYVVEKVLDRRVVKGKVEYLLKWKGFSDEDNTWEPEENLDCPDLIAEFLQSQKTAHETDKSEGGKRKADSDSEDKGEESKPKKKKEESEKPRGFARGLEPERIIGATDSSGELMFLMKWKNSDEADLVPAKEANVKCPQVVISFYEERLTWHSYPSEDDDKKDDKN
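AlphaScreen: HP1-beta (50 nM) preformed 30 min with biotin-H3(1-18)K9me3 peptide (50 nM) in PBS pH 7.4, 0.01% Tween-20. Compound added for 30 min at RT, then streptavidin donor/nickel chelate acceptor beads (10 ug/mL) for 30 min.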
G9a block = G9a (human) methyltransferase inhibition. G9a H3K9 monomethylation, AlphaScreen, 2 h. Potency, µM (highest dose often 102 µM), without a hit: at the highest dose activity, negative = inhibition, actives largely listed as inhibitors. 350,000 compounds, 8.8% hits. AID 504332; further: on the % scale 0 is the no-effect control and ±100 the full control effect; nearly all actives have a fitted effect of over 75% in size
Target sequence (Q96KQ7 913-1193 limits assumed): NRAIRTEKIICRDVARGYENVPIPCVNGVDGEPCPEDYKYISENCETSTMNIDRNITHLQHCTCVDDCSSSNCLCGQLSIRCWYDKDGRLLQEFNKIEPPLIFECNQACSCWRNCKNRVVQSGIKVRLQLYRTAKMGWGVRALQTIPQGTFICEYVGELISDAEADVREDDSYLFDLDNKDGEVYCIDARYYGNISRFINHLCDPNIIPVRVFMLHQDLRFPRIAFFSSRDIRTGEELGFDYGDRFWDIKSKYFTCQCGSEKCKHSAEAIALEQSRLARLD
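Using a bead-based AlphaScreen, monomethylated H3K9 product from 2 h room-temperature reactions (G9a 20 nM, peptide 500 nM, SAM 20 uM) was detected with 0.5 ug/mL rabbit anti-H3K9me1 antibody.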
* hit, by the source's call; ? = inconclusive; / = no result given; [ ] = another dose, or the depositor's remark. The call rests on the fitted dose curve; in most records, active means well fitted curve in the direction sought with a large enough effect; inconclusive means small, poorly fitted or top-dose-only effect, or another doubt; inactive means no such curve, though single readings can be large; an effect the other way counts as inactive or inconclusive. Potency means the concentration at half of the fitted maximal effect.

SMILES	L3MBTL1 block	BAZ2B block	Sfp PPTase inh	JMJD2A Tudor	HP1b binding inh	G9a block
COc1nccnc1NS(=O)(=O)c1ccc(NS(=O)(=O)c2ccc(NC(C)=O)cc2)cc1	/	6%	3%	-11%	23%	16%[59 µM]
CCCn1cnc2cc(NCc3ccccc3O)ccc21	/	-30%	10%	-36%	4%	40µM*
Cc1cc(C(=O)OCC(=O)Nc2ccc(F)c(F)c2F)c(C)o1	4%	2%	24%	20µM*	-11%	17%
CCC1=C2CC[C@H]3C(=O)N(CC(=O)OC)C(=O)[C@H]3[C@H]2[C@@]2(C)C(=NCCc3c[nH]c4ccccc34)OC(=O)N2C1=O	/	/	17%	/	/	/
Cn1c(CN2CCOCC2)c(C#N)c2ccccc21	-10%	3%	-17%	1%	30%	32µM*
COc1ccccc1-c1nc(C#N)c(N2CCCCCC2)o1	/	?	?	?	-43%	45µM*
Cc1ccc(C(=O)CN(Cc2ccccc2)C2=NCCS2)cc1	11%	-3%	8%	-5%	42%	?
FC(F)(F)c1ccc(C2[C@H]3CN(Cc4cccnc4)[C@H](c4ccccc4)C34CC2(c2cccnc2)C4)cc1 (stereo not given in full)	/	-33%	35µM*	?	31%	-44%[59 µM]
O=C(COC(=O)c1cccc2c1C(=O)c1ccccc1C2=O)NC1CCCCC1	-13%	40µM*	-15%	40µM*	?	18µM*
CCn1c(C)c(C)c2cc(C(=O)NCCCN3CCN(C)CC3)ccc21	/	?	4%	-28%	-6%	?
CCOC(=O)Nc1ccc2c(c1)nc(CN1CCCCC1)n2C	-3%	-3%	14%	/	/	2%
COc1ccc(N2CCN(C(=O)c3ccc(CNS(=O)(=O)c4cccc(OC)c4)cc3)CC2)cc1	/	?	21%	?	-18%	?
COc1ccc2[nH]c(=O)c(CNc3cccc(C)c3)cc2c1	-15%	-7%	10µM*	-18%	24%	?
CCN(CC)c1ccc2nc3c(=O)n(C)c(=O)n(C)c3nc2c1	/	-5%	/	-3%	17%	-32%[59 µM]
COc1ccc([N+](=O)[O-])cc1NC(=O)/C=C/C(=O)O	-4%	-1%	9%	-9%	17%	3%
COc1ccccc1OCCNC(=O)CN1C(=O)NC2(CCCC2)C1=O	3%	-2%	/	-5%	24%	2%
O=C(NCCc1ccc(Cl)cc1)C(=O)NCC(c1cccs1)S(=O)(=O)c1ccccc1 (stereo not given)	/	5%	/	-15%	5%[57 µM]	-1%[59 µM]
Cc1ccc(N(O)C(=O)NCCCCNC(=O)N(O)c2ccc(C)cc2)cc1	/	-28%	-11%	?	16%	79µM*
Cc1ccc(-c2csc(=Nc3cccnc3)n2CCCn2ccnc2)cc1C	?	13µM*	-5%	?	?	?
CCN(CC)CCN(C(=O)c1ccc(S(=O)(=O)N(C)C2CCCCC2)cc1)c1nc2c(C)cccc2s1	/	-29%	-7%	-31%	6%	-15%
COc1nc2ccc(C)cc2cc1-c1noc(-c2ccccc2)n1	4%	-1%	-18%	-3%	29%	29%[0.501 µM]
O=C(COc1ccc(F)cc1)Nc1cc(S(=O)(=O)N2CCCCC2)ccc1N1CCCCC1	-5%	?	/	?	-5%	2µM*
Cc1nnc(NCc2ccc(F)cc2)c2c1nnn2Cc1ccccc1Cl	/	3%	/	-8%	39%	-3%[59 µM]
CN1/C(=C\C=C2/SC(=S)N(CC(=O)O)C2=O)C(C)(C)c2ccccc21	-24%	28µM*	22µM*	?	35µM*	18µM*
Cc1ccccc1OCC(=O)OC(C)CN1CCN(C)CC1 (stereo not given)	0%	?	-7%	?	6%	50µM*
CCc1cccc(NC(=O)CCn2nc(C)cc2C)c1	/	-13%	/	-10%	24%	5%[59 µM]
O=C(Oc1ccc(N(C(=O)c2ccncc2)S(=O)(=O)c2ccc(F)cc2)cc1)c1ccncc1	/	-12%	14%	-15%	-3%	45µM*
COc1ccc(OC)c(NC(=O)c2cc3cccc(OC)c3oc2=O)c1	/	0%	/	-12%	46%	-10%[59 µM]
CS(=O)(=O)c1ccc(C(=O)OCC(=O)N2CC(=O)Nc3ccccc32)cc1[N+](=O)[O-]	/	/	/	-21%	31%	/
S=c1nc2c(n[nH]1)c1ccccc1n2CCc1ccccc1	-15%	-27%	-10%	-27%	16%	13%

Compound activity: PubChem BioAssay, National Center for Advancing Translational Sciences (NCATS)
